For the first assay, the target named is C6orf203. Nature of the assay: pooled miR-30 sensor sort-seq; sequence = guide strand. The settings on record: shRNA.
TTCAGGACAACATCATACCGAA: the sensor-assay potency score (higher = more potent) was -0.635.

For TTAGTAGATTTTGTAGACCTTA, the sensor-assay potency score (higher = more potent) is -0.225.

Sequence TTAAACTTTTCCACCGCCGTAA had a sensor-assay potency score (higher = more potent) of -0.414.

As for TAGTAGATTTTGTAGACCTTAT, the sensor-assay potency score (higher = more potent) was -0.878.

TATTTTAATAAAAATGTCCTAT displayed a sensor-assay potency score (higher = more potent) of -0.604.

The target of a further assay is C6orf223. Described as above. The settings on record: shRNA.
In the case of AATTAGAGCGCATTAGCCGTGC, the sensor-assay potency score (higher = more potent) is -0.806.

Consider TTTGAGGACAGCTGAAGTCTTG, for which the sensor-assay potency score (higher = more potent) was -0.66.

The sequence TTGAGGACAGCTGAAGTCTTGC registered a sensor-assay potency score (higher = more potent) of -0.761.

Turning to TAGAGGAGAGCTCTGAGCCTGG, the sensor-assay potency score (higher = more potent) was -0.55.

For the sequence TAATTAGAGCGCATTAGCCGTG, the sensor-assay potency score (higher = more potent) was -0.678.

The sequence TTTCTTCTCGCGCTCGGGGTGT came in with a sensor-assay potency score (higher = more potent) of -0.841.

With TAATTTCTTCTCGCGCTCGGGG, the sensor-assay potency score (higher = more potent) is -0.685.

In turn, TCTTCTGGATGCTCTGACCATC returned a sensor-assay potency score (higher = more potent) of -1.03.

In turn, AAACACTCTGTCTTCCTGCTTT gave a sensor-assay potency score (higher = more potent) of 0.482.

Consider TTCTTCTGGATGCTCTGACCAT, for which the sensor-assay potency score (higher = more potent) was -0.868.

For AAGTCTTGCCACTTCTTCTGGA, the sensor-assay potency score (higher = more potent) was -0.0269.

In turn, TTGGCTGAGTCAGACTCTCGGA displayed a sensor-assay potency score (higher = more potent) of -0.102.

The next assay concerns the target C6orf48. Described as above. The settings on record: shRNA.
TGTCAGCAAATTCCATAGCAAG: the sensor-assay potency score (higher = more potent) is -1.37.

Regarding TCAAGTTGCAGGAATCACTGTC, the sensor-assay potency score (higher = more potent) turned out to be 0.907.

For the sequence AAGTTCTTAGGATATGCCCAGC, the sensor-assay potency score (higher = more potent) was -0.846.

Consider ATAGCAAGGAAGGAGAACAGGC, for which the sensor-assay potency score (higher = more potent) is -1.07.

On to ATATTGTGTCAGCAAATTCCAT, for which the sensor-assay potency score (higher = more potent) is -1.29.

Sequence AGTTGCAGGAATCACTGTCTAA gave a sensor-assay potency score (higher = more potent) of -1.7.

As for TGACAGCTGCTCACACAGGATA, the sensor-assay potency score (higher = more potent) was -1.51.

Sequence TTAGGATATGCCCAGCACCAGG had a sensor-assay potency score (higher = more potent) of -1.71.

As for TATTGTGTCAGCAAATTCCATA, the sensor-assay potency score (higher = more potent) is -0.54.

In the case of TAAGTTCTTAGGATATGCCCAG, the sensor-assay potency score (higher = more potent) was -0.415.

In turn, TCACACAGGATAATACAGGAAA showed a sensor-assay potency score (higher = more potent) of -0.815.

Sequence TTCCATAGCAAGGAAGGAGAAC showed a sensor-assay potency score (higher = more potent) of -0.82.

The target of a further assay is C6orf58. The assay is described as above. The settings on record: shRNA.
Sequence TTATATGATCTAATCAAGGTTG had a sensor-assay potency score (higher = more potent) of -0.152.

In the case of TAGAATAATAATCATATCTGTC, the sensor-assay potency score (higher = more potent) was -0.538.

TAGATTTATCCACATTGTCAAG came in with a sensor-assay potency score (higher = more potent) of -1.66.

With TATGATTTTATACATCCCCATT, the sensor-assay potency score (higher = more potent) was -1.55.

In turn, TTTATCCACATTGTCAAGCATA displayed a sensor-assay potency score (higher = more potent) of -1.01.

For TTTCTGTACAAAGATAACCTAT, the sensor-assay potency score (higher = more potent) is -0.334.

Consider TTACTGATTGTCAAGTTCGAGT, for which the sensor-assay potency score (higher = more potent) is -0.967.

In turn, TTACACCAGAATCAACCGCAGC had a sensor-assay potency score (higher = more potent) of -1.25.

As for TTGGATCAGCTAATCTGCCTGT, the sensor-assay potency score (higher = more potent) came out at 0.319.

Take TTCTGTACAAAGATAACCTATA: the sensor-assay potency score (higher = more potent) was -1.09.

The sequence TATTCTGTTCATTATCTGGTGC had a sensor-assay potency score (higher = more potent) of -0.148.
Note: reference of the scale not given here.
